In PubChem BioAssay (NCATS):
Where “and” joins values, the source holds several entries; their conditions need not be identical. Equal entries are not always repeated. Results filed as inconclusive are left out. Calls of active or inactive are those of the source. Unless noted, calls come from the whole dose curve; as a rule, active = well fitted curve in the direction sought with a large enough effect; inconclusive = small, poorly fitted or top-dose-only effect, or another doubt; inactive = no such curve, though single readings can be large; an effect the other way counts as inactive or inconclusive.

Assays:
[1] = Cellular Toxicity (caspase-3) HUV-EC-C (AID 656);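 note: 0% = DMSO basal and 100% = 100 µM tamoxifen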
In short: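 HUV-EC-C cells (1000/well) in complete medium, compound-treated 16 h at 37 °C; caspase-3/7 activity read by Caspase-Glo 3/7 luminescence. Normalized to DMSO (basal) and 100 uM tamoxifen (100%); AC50 from Hill-equation concentration-response fits.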

[2] = Cellular Toxicity (caspase-3) SHSY5Y (AID 657)
In short: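 SH-SY5Y human neuroblastoma cells, 1500/well, exposed to compound for 16 hours at 37 °C in complete medium. Caspase-3/7 activity read by Caspase-Glo luminescence after 1 hr at room temperature, normalized to DMSO and 10 uM staurosporine; AC50 from Hill fit.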

[3] = Cellular Toxicity (caspase-3) SK-N-SH (AID 661);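 note: 0% = DMSO basal and 100% = 10 µM staurosporine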
In short: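 Cells were seeded and incubated 5 hr at 37 °C, dosed with compound over a concentration range for 16 hr, then given Caspase-Glo 3/7 reagent for 1 hr at room temperature before luminescence reading.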

[4] = Cellular Toxicity (caspase-3) H-4-II-E (AID 663); settings: Potency: caspase-3 activation;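 note: cells exposed to compound for 16 hr before readout; 0% = DMSO basal and 100% = 100 µM tamoxifen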
In short: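 Caspase 3/7 activation measured in H-4-II-E cells in complete culture medium after 16 hr treatment at 37 °C, using luciferase-coupled substrate readout; AC50 values come from Hill-equation fits of normalized concentration-response data.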

[5] = MultiTox-Fluor Cytotoxicity Assay - LYMP1-002 - Dead Cells (AID 960);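 note: 0% = DMSO and 100% = tetraoctylammonium bromide; nearly all actives have a fitted effect of over 60% in size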
In short: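 Cells were plated, rested 5 hr, then treated with compound dilution series for 16 hr at 37 C. After adding substrate reagent and 60 min at room temperature, dead-cell protease fluorescence gave concentration-response curves fitted by the Hill equation.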

[6] = Cell Viability - LYMP1-003 - Assay at 24 hr (AID 963);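 note: plate controls were DMSO only for no effect and tetraoctylammonium bromide positive control for full effect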
In short: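 Cytotoxicity is scored as a concentration-dependent fall in ATP-linked luciferase signal in human lymphoblastoid LYMP1-003 cells treated 24 hr at 37 C in complete culture medium.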

[7] = Cell Viability - LYMP1-003 - Assay at 40 hr (AID 964); note: series mostly up to about 92 µM; % is set by controls: 0 for no effect and ±100 for the full control effect; nearly all actives have a fitted effect of over 60% in size
In short: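 Luminescent ATP signal (CellTiter-Glo) served as the viability read-out after 40 hr compound treatment of human lymphoblastoid LYMP1-003 cells at 37 C. Decreases in ATP were fitted with the Hill equation to give AC50.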

[8] = Cell Viability - LYMP2-003 (AID 965);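 note: cells exposed to compounds for 24 h before reading; 0% = DMSO only and full effect = 92 µM tetraoctylammonium bromide; nearly all actives have a fitted effect of over 50% in size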
In short: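 Human lymphoblastoid LYMP2-003 cells, 2500/well, exposed to compounds for 24 h at 37 C in complete medium. Viability read as intracellular ATP by CellTiter-Glo luminescence; AC50 from Hill-equation fits of qHTS concentration-response data.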

[9] = Cell Viability - LYMP2-009 (AID 968);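 note: series mostly up to about 92 µM; 0% = DMSO alone and the full-kill end = tetraoctylammonium bromide at 92 µM; nearly all actives have a fitted effect of over 55% in size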
[10] = Cell Viability - LYMP2-013 (AID 970);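 note: series mostly up to about 92 µM; 0% = DMSO only and full inhibition = tetraoctylammonium bromide control; nearly all actives have a fitted effect of over 55% in size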
In short: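 Cytotoxicity is scored as a concentration-dependent drop in intracellular ATP in human lymphoblastoid cells after 24 hr compound exposure at 37 C. ATP is quantified by luciferase luminescence, and AC50 values come from Hill-equation modeling.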

[11] = Cell Viability - LYMP2-023 (AID 975);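 note: series mostly up to about 92 µM; plate controls were DMSO only for no effect and 92 µM tetraoctylammonium bromide control for full effect; nearly all actives have a fitted effect of over 55% in size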
In short: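 Steps: seed 2500 human lymphoblastoid cells per well, incubate 5 hr at 37 C, add compound for 24 hr at 37 C, add CellTiter-Glo, hold 30 min at room temperature, read luminescence. AC50 derived by Hill modelling.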

[12] = Cell Viability - LYMP2-002 (AID 977);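 note: series mostly up to about 92 µM; compound exposure lasted 24 h at 37 °C; plate controls were DMSO only for no effect and 92 µM tetraoctylammonium bromide for full effect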
In short: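 In this qHTS viability screen, 2500 human lymphoblastoid cells per well receive compound for 24 hr at 37 C, and luciferase-based ATP luminescence gives the viability signal. Tetraoctylammonium bromide serves as positive control.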

[13] = Cell Viability - LYMP2-012 (AID 982);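 note: cellular ATP by luciferase luminescence where a drop means cytotoxicity; cells exposed to compound for one day before reading; 0% = DMSO only and full loss = 92 µM tetraoctylammonium bromide; nearly all actives have a fitted effect of over 55% in size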
[14] = biological target: Retinoic acid receptor RXR-alpha (Homo sapiens) (UniProt P19793); experiment: qHTS assay for small molecule agonists of retinoid X receptor alpha signaling (AID 588544; calls by dose curve;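 note: 0% = DMSO basal wells and 100% = reference agonist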)
Sequence of Retinoic acid receptor RXR-alpha (Homo sapiens) (P19793 whole entry, looked up): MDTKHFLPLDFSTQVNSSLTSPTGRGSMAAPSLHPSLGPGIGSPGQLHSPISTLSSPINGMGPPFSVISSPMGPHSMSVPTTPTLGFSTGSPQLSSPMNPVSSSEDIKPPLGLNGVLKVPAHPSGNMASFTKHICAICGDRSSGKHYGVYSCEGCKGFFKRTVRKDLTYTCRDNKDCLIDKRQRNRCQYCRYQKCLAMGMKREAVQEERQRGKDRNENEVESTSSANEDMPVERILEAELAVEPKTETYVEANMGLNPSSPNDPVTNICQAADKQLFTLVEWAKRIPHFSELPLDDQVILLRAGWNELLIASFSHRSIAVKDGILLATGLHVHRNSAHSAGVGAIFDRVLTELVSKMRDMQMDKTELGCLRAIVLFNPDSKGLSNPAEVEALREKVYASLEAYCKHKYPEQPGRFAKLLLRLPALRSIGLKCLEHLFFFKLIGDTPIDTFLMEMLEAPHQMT

[15] = biological target: Retinoic acid receptor RXR-alpha (Homo sapiens) (UniProt P19793); experiment: qHTS assay for small molecule antagonists of retinoid X receptor alpha signaling (AID 588546; active = well fitted inhibition curve with a large enough effect in the signal ratio, with a control signal flat, not every such curve was filed as active; the % refers to the signal ratio;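 note: cells stimulated with 9-cis-retinoic acid as agonist; % is set by controls: 0 for no effect and ±100 for the full control effect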); settings: HEK293T RXRa-UAS-bla, beta-lactamase ratio, antagonist mode
In short: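 Beta-lactamase reporter inhibition, read as CCF4 fluorescence ratio (ex 405, em 460/530 nm) after 2 h at RT. HEK293T UAS-bla cells, 2500/well, were stimulated with 9-cis-RA at 500 or 100 nM final alongside test compound for 18 h at 37 C.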

[16] = qHTS assay for small molecule activators of the p53 signaling pathway (AID 651743; active = well fitted activation curve with a large enough effect in the signal ratio, not every such curve was filed as active; the % refers to the signal ratio; note: series mostly up to about 92 µM; % of control where 0% means no effect); settings: HCT-116 p53RE-bla, beta-lactamase FRET ratio, 16 h; activation: hits give high values
In short: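 Agonist-mode quantitative HTS in HCT-116 cells carrying a p53-response-element beta-lactamase reporter; 16 h compound treatment at 37 C, then FRET substrate loading for 2 h at room temperature and fluorescence read.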

[17] = qHTS assay for small molecule agonists of the antioxidant response element (ARE) signaling pathway measured by Nrf2-dependant transcriptional activity - cell viability counter screen (AID 720653; active = well fitted curve in the direction sought with a large enough effect in the repeat runs; an effect the other way counts as inactive or inconclusive; note: % is set by controls: 0 for no effect and ±100 for the full control effect); settings: ARE-bla HepG2 viability, CellTiter-Glo ATP luminescence, 16 h; hits give low values
In short: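 ARE-bla HepG2 cells (2,000/well) rested 5 hrs at 37C/5% CO2, then exposed to compounds in DMSO for 16 hrs. Viability was read in the same wells as intracellular ATP by luminescence, 30 min at room temperature after reagent addition.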

[18] = Cell Viability - LYMP1-002 - Assay at 16 hr (AID 948);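 note: 0% = DMSO alone and full effect = 92 µM tetraoctylammonium bromide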
In short: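 LYMP1-002 human lymphoblastoid cells, 2500/well, were treated with compounds for 16 hr at 37 C in complete medium. Viability was read as intracellular ATP by CellTiter-Glo luminescence, and AC50 was derived from a Hill fit to concentration-response data.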

[19] = Cell Viability - LYMP2-011 (AID 969);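 note: 0% = DMSO only and full inhibition = 92 µM tetraoctylammonium bromide; nearly all actives have a fitted effect of over 60% in size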
In short: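 In this qHTS cytotoxicity format, compounds are tested across concentrations on human lymphoblastoid cells in complete medium for 24 hours at 37 C. Viability is taken as cellular ATP measured by luciferase luminescence.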

[20] = Cell Viability - LYMP2-017 (AID 972)
In short: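 Cytotoxicity is scored as a concentration-dependent drop in cellular ATP in a human lymphoblastoid line after 24 hr treatment at 37 C. Values are AC50s from Hill-equation modelling.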

CCCCC(=O)Cl
inactive: outcome [1] | outcome [2] | Potency [3] | Potency [4] | Potency [5] | outcome [6] | Potency [7] | Potency [8] | Potency [9] | Potency [10] | Potency [11] | Potency [12] | Potency [13] | outcome [14] | max response [15] -9.41% | activation [16] 1.32% | max response [17] 2.67%

[N-]=[N+]=[N-]
inactive: outcome [1] | outcome [2] | Potency [3] | Potency [4] | outcome [18] | outcome [6] | Potency [9] | Potency [19] | Potency [20] | Potency [11] | Potency [12] | Potency [13] | outcome [14] | max response [15] 13.8% | activation [16] -1.87% | max response [17] -8.07%

CC(C)(C)C(O)(CCc1ccc(Cl)cc1)Cn1cncn1 (stereo not drawn)
inactive: outcome [1] | outcome [2] | Potency [3] | Potency [4] | outcome [18] | Potency [5] | Potency [7] | Potency [8] | Potency [9] | Potency [19] | Potency [10] | Potency [20] | Potency [12] | Potency [13] | outcome [14] | max response [15] -23.2% and -32.6% | activation [16] -3.53% and -2.93% | max response [17] -4.58% and -0.482%

CCOP(=S)(OCC)Oc1nc(Cl)c(Cl)cc1Cl
inactive: outcome [1] | outcome [2] | Potency [3] | Potency [4] | outcome [18] | Potency [5] | outcome [6] | Potency [7] | Potency [8] | Potency [9] | Potency [19] | Potency [10] | Potency [11] | Potency [12] | Potency [13] | activation [16] 2.38% [middle of 4 runs] | max response [17] 0.0448% [middle of 4 runs]

Nc1cccc2ccccc12
inactive: outcome [1] | outcome [2] | Potency [3] | Potency [4] | outcome [18] | outcome [6] | Potency [7] | Potency [8] | Potency [11] | Potency [12] | Potency [13] | activation [16] -3.1% | max response [17] -19.6%

Nn1cnnc1
inactive: outcome [1] | outcome [2] | Potency [3] | Potency [4] | outcome [18] | Potency [5] | outcome [6] | Potency [9] | Potency [19] | Potency [10] | Potency [11] | Potency [12] | Potency [13] | outcome [14] | max response [15] 24.4% | activation [16] 0.253% | max response [17] -3.98%
